# Measured values as given in PubChem BioAssay (NCATS).
# “And” between values parts separate entries of the source, which are not always exact repeats. Identical values can stand only once. Records with an inconclusive call do not appear. Entries that show only a call come without a potency. The source made the active and inactive calls. Unless noted, the call rests on the fitted dose curve; in most records, active means well fitted curve in the direction sought with a large enough effect; inconclusive means small, poorly fitted or top-dose-only effect, or another doubt; inactive means no such curve, though single readings can be large; an effect the other way counts as inactive or inconclusive.
# Tests used:
# [1] = qHTS to identify inhibitors of the type 1 interferon - major histocompatibility complex class I in skeletal muscle: primary screen against the NCATS Mechanism Interrogation Plate v5.0 (MIPE) Libary (AID 1347411); further: nearly all actives have a fitted effect of over 65% in size; further: potency means the concentration at half of the fitted maximal effect
# How it was run: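 Immortalized human C25cl48 myoblasts with HiBit knocked into endogenous HLA-B*08:01 were stimulated with 4.0 ng/ml IFN-beta and exposed to compounds (11-point 1:3 titration, top 46 uM final) for 24 hrs at 37 C; HiBiT lytic luminescence measured.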
# [2] = biological target: Calcium and integrin-binding protein 1 (Homo sapiens) (UniProt Q99828); test: Primary qHTS for Identification of Calcium Integrin Binding Protein 1 (CIB1) Competitor (AID 1508620);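 further: GST tagged CIB1 binding a fluorescein labelled alphaIIb integrin peptide tracer; top concentration of the series differs between compounds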
# How it was run: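 Fluorescence polarization competition: GST-tagged CIB1 (1 uM final) preincubated with compound 15 min at room temperature, then FITC-labelled alphaIIb peptide (100 nM final) added. After 15 min at room temperature, polarization read at Ex 480/Em 540.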
# [3] = Primary qHTS for inhibitors of nuclear receptor binding SET domain protein 2 (NSD2) in an isogenic RCH-ACV NSD2 p.E1099K mutant (9B) (AID 1645876); further: nearly all actives have a fitted effect of over 70% in size; further: potency means the concentration at half of the fitted maximal effect
# [4] = Primary qHTS for inhibitors of nuclear receptor binding SET domain protein 2 (NSD2) in an RCH-ACV wild type WT cells (2C) (AID 1645877); further: nearly all actives have a fitted effect of over 70% in size; further: potency means the concentration at half of the fitted maximal effect
# [5] = Primary qHTS for small molecule stabilizers of the endoplasmic reticulum resident proteome: Secreted ER Calcium Modulated Protein (SERCaMP) assay (AID 1508630)
# How it was run: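 GLuc-SERCaMP-expressing SH-SY5Y cells, pretreated 16 h with compound, are challenged with thapsigargin to empty ER calcium stores; after 4 h, coelenterazine is added directly to the medium and luminescence is imaged.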
# [6] = biological target: Cytochrome P450 2C9 (Homo sapiens) (UniProt P11712); test: Cytochrome P450 family 2 subfamily C member 9 (CYP2C9) small molecule antagonists: luciferase biochemical (cell-free) qHTS assay (AID 1645842; active means well fitted curve in the direction sought with a large enough effect in the repeat runs; an effect the other way counts as inactive or inconclusive; further: nearly all actives have a fitted effect of over 55% in size; further: potency means the concentration at half of the fitted maximal effect)
# How it was run: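 Luminescence, after 20 min with luciferin detection reagent, reflected CYP2C9 turnover during a 1 h NADPH-driven reaction at 37C. Enzyme-substrate mix contained 0.4% bovine serum albumin and was preincubated with compound 10 min at room temperature.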
# [7] = biological target: Cytochrome P450 2D6 (Homo sapiens) (UniProt P10635); test: Cytochrome P450 family 2 subfamily D member 6 (CYP2D6) small molecule antagonists: luciferase biochemical (cell-free) qHTS assay (AID 1645840; active means well fitted curve in the direction sought with a large enough effect in the repeat runs; an effect the other way counts as inactive or inconclusive; further: nearly all actives have a fitted effect of over 55% in size; further: potency means the concentration at half of the fitted maximal effect)
# How it was run: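 P450-Glo luminescent screen: recombinant CYP2D6 enzyme–proluciferin substrate mix preincubated with compound 10 min at room temperature, then NADPH regeneration added for 1 h at room temperature. Detection reagent added for 20 min; luciferin light read as relative luminescence units.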
# Sequence of Cytochrome P450 2C9 (Homo sapiens) (P11712 whole entry, looked up): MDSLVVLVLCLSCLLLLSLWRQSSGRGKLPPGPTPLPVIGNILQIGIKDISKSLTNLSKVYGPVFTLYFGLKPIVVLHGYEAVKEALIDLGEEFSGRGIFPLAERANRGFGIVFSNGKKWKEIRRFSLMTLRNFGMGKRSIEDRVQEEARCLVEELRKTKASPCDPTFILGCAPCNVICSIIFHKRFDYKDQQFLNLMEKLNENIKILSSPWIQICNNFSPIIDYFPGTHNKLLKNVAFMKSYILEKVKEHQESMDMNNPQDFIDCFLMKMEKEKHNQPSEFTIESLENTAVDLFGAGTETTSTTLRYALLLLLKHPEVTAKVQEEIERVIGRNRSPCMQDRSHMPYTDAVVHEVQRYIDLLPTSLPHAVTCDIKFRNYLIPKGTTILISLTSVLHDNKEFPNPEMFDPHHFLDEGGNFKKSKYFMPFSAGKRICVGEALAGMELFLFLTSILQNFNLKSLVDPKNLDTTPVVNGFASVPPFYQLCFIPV
# Sequence of Cytochrome P450 2D6 (Homo sapiens) (P10635 whole entry, looked up): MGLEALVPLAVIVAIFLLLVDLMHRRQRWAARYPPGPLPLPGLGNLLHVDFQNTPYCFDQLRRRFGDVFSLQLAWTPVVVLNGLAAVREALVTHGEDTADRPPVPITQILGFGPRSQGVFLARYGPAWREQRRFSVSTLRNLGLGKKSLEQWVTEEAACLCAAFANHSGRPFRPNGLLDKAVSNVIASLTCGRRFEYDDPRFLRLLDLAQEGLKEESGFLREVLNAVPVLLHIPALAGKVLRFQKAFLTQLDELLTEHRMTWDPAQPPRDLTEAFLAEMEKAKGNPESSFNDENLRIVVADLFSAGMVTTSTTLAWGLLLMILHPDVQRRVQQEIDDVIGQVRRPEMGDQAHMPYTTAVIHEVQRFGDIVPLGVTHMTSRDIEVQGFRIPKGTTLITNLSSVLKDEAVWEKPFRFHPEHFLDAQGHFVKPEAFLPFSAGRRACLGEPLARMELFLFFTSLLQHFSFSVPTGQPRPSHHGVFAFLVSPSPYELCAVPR
# Sequence of Calcium and integrin-binding protein 1 (Homo sapiens) (Q99828 whole entry, looked up): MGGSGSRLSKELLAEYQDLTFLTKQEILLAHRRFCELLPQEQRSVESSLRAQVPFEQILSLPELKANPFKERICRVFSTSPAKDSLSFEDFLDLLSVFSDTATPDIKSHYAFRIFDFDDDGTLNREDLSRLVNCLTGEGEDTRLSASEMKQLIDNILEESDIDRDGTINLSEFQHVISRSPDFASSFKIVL
SMILES,Potency [1],Potency [2],Potency [3],Potency [4],outcome [5],Potency [6],Potency [7]
COC(=O)[C@H](CCCN=C(N)N)NS(=O)(=O)c1ccc(C)cc1,inactive,inactive,inactive,inactive,,,
O=[N+]([O-])c1cn2c(n1)OC[C@@H](OCc1ccc(OC(F)(F)F)cc1)C2,inactive,inactive,inactive,inactive,inactive,,
CC(C(C)N1CC(=O)NC(=O)C1)N1CC(=O)NC(=O)C1 (stereo unspecified),inactive,inactive,5.25 µM (active),3.32 µM (active),inactive,,
NC(=O)Nc1sc(-c2ccc(F)cc2)cc1C(N)=O,1.65 µM (active),inactive,3.32 µM (active),3.72 µM (active),,,
C[C@H](NC(=O)[C@@H](O)c1cc(F)cc(F)c1)C(=O)N[C@@H]1C(=O)N(C)c2ccccc2-c2ccccc21,inactive,inactive,inactive,inactive,,,
OC[C@@H](O)[C@@H](O)[C@H](O)[C@@H](O)CO,inactive,inactive,inactive,inactive,,,
c1ccc(CNc2nc(NCc3ccccc3)c3ccccc3n2)cc1,26.2 µM (active),inactive,5.9 µM (active),5.9 µM (active),inactive,,
Cc1cncc2cccc(S(=O)(=O)N3CCCN(C(=O)CN)C[C@@H]3C)c12,inactive,,,1.45 µM (active),inactive,19 µM (active),
NC1=N[C@H]2[C@H](CS[C@H]2CCCCC(=O)O)N1,inactive,inactive,inactive,,,inactive,inactive
CC(=O)NC(CS)C(=O)O (stereo unspecified),inactive,inactive,inactive,inactive,inactive,,
C[C@@H]1CC[C@@]2(OC1)OC1CC3C4CC=C5CC(O)CCC5(C)C4CCC3(C)C1[C@@H]2C (stereo partly specified),inactive,inactive,inactive,inactive,inactive,,
COc1cccc2c1C(=O)c1c(O)c3c(c(O)c1C2=O)C[C@@](O)(C(=O)CO)C[C@@H]3O[C@H]1C[C@H](N)[C@@H](O)[C@H](C)O1,0.829 µM (active),,0.0661 µM (active),0.0468 µM (active),inactive,,
CC(Oc1ccc(O)cc1)(P(=O)(O)O)P(=O)(O)O,inactive,inactive,inactive,inactive,inactive,,
COc1ccc([C@@H]2CNC(=O)C2)cc1OC1CCCC1,inactive,inactive,inactive,inactive,inactive,,
O=S(=O)(O)CCSSCCS(=O)(=O)O,inactive,inactive,inactive,inactive,,,
CC1=C(C(=O)Nc2cc3cn[nH]c3cc2F)C(c2ccc(Cl)cc2F)N=C(c2ccnc(Cl)c2)N1 (stereo unspecified),inactive,inactive,5.78 µM (active) and 9.34 µM (active),2.58 µM (active) and 4.17 µM (active),,3.79 µM (active),6.74 µM (active)
C=C(C)[C@@H]1CC[C@]2(C)CC[C@]3(C)[C@H](CC[C@@H]4[C@@]5(C)CC[C@H](O)C(C)(C)[C@H]5CC[C@]43C)[C@@H]12,inactive,inactive,inactive,inactive,,,
C[C@H](CCC(=O)O)[C@H]1CCC2C3C[C@H](O)[C@@H]4C[C@H](O)CC[C@]4(C)C3CC[C@@]21C (stereo partly specified),inactive,inactive,inactive,inactive,inactive,,
COc1cc(C[C@@H](CO)[C@H](CO)Cc2ccc(O)c(OC)c2)ccc1O,inactive,inactive,inactive,inactive,inactive,,
O=C(O)CCCCC(CCSCc1ccccc1)SCc1ccccc1 (stereo unspecified),inactive,inactive,inactive,inactive,inactive,,
Cn1cc(-c2ccc3ncc(Cc4ccc5ncccc5c4)n3n2)cn1,inactive,inactive,,,,0.756 µM (active),12 µM (active)
COc1cc2c(cc1OC)[C@@H]1C(=O)c3ccc4c(c3O[C@@H]1CO2)C=CC(C)(C)O4,inactive,inactive,16.4 µM (active) and 1.86 µM (active),18.4 µM (active) and 5.9 µM (active),inactive,,
CCN(C(=O)c1c(O)c2c(Cl)cccc2n(C)c1=O)c1ccccc1,inactive,inactive,,inactive,inactive,,
Oc1ccc(-c2ccc(-c3cc(Nc4cccc(CNC5CC5)c4)n[nH]3)cc2)c(O)c1,5.87 µM (active),inactive,1.48 µM (active),1.86 µM (active),inactive,,
CC(=O)O[C@H]1C[C@@H]2CC[C@H]3[C@H]4C[C@H]([N+]5(C)CCCCC5)[C@@H](OC(C)=O)[C@@]4(C)CC[C@@H]3[C@@]2(C)C[C@H]1[N+]1(C)CCCCC1,inactive,inactive,inactive,inactive,inactive,,
